# CYP2C19 inhib: blocks human cytochrome P450 2C19; CYP2C19 Supersomes, luciferin-H EGE luminescence, 30 min; inhibition, % at 5 µM; hit rate 21% among 96,000; AID 778;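 active = CYP2C19 inhibition above a set limit at 5 µM in the primary screen, cut at about 50% in these data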;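 note: plate controls were negative control wells for no effect and 2.5 mM tranylcypromine positive control for full effect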
# CYP2C9 inhib: blocks human cytochrome P450 2C9 | CYP2C9 Supersomes, luciferin-H conversion, luminescence | hit rate 20% among 96,000 | P11712 | inhibition, % at 5 µM;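 active = blocking of liver enzyme CYP2C9 beyond about 50% at 5 µM, limit read from the data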
# CYP2C9 activ: activators of human CYP2C9 | activation factor at 5 µM | hit rate 1.4% among 96,000 | AID 1024 | recombinant CYP2C9, luciferin-H conversion, luminescence; stronger effect = higher value; factor 1 = untreated enzyme, 0 = blocked;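 active = activation factor of 2 or more for CYP2C9 at a 5 µM dose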;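 note: 0 = sulfaphenazole-blocked wells and 1 = vehicle-only wells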
# Pyk2 oligo antag: antagonists of human Pyk2 oligomerization; z-score (the deposit names both 25 µM and 10 µM); hit rate 0.83% among 99,000; Q14289; Q293 cells, Pyk2 FERM NanoBiT luminescence; stronger effect = lower value;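 active = Z-score of -3 or lower, scaled per plate to the spread of control and sample wells; inactive = z-score above -3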;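 note: negative z-score means lost luminescence so less FERM oligomerization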
# CYP2C19 act: cytochrome P450 2C19 (human) activation; 96,000 tested, under 10 active; activation factor at 5 µM; recombinant CYP2C19, luciferin-H EGE luminescence; stronger effect = higher value; 0 = fully inhibited enzyme, 1 = untreated enzyme; AID 1025;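 active = activation factor of at least 2 at 5 µM in the primary screen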;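 note: 0 = wells with 2.5 mM tranylcypromine and 1 = vehicle-only wells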
# * marks the source's active call; other numbers are inactive results; / = no result given. A selection: hits, their analogues and other compounds. The true share with any hit is near 28%.
SMILES,CYP2C19 inhib,CYP2C9 inhib,CYP2C9 activ,Pyk2 oligo antag,CYP2C19 act
COC(=O)C1CCN(C(=O)c2cc3ccccc3oc2=O)CC1,56*,-119,2.2*,0.87,0.4
CC1(C)CC(=O)c2cnc(NC(=O)c3ccco3)nc2C1,3,6,0.9,2.4,1
CCCN1CCCc2cc(CN)ccc21,90*,84*,0.2,-0.02,0.1
COc1ccc(C(=O)NCCSCc2ccc(C)cc2)cc1,55*,53*,0.5,-1.5,0.4
CC(C)(C)c1cn(-c2ccccc2)c(=S)[nH]1,45,9,0.9,0.1,0.6
COc1cc(C2CC(=O)c3cnc(N4CCN(Cc5ccccc5)CC4)nc3C2)cc(OC)c1OC (stereo unspecified),84*,97*,0,-1.9,0.2
CO/N=C/NC(=O)c1cn(-c2ccc(F)cc2)c(=O)c2ccccc12,14,6,0.9,2.1,0.9
Cc1onc(-c2ccccc2Cl)c1C(N)=O,12,2,1,0.59,0.9
CSCCOC(=O)C1=C(C)NC(=O)CC1c1ccccc1Cl (stereo unspecified),15,15,0.8,-0.25,0.9
CCCc1cc(=O)[nH]c(SCc2ccc(Cl)cc2)n1,86*,72*,0.3,-0.55,0.1
Cc1ccc(-c2nn(CCC(=O)NCC3CCCO3)c(=O)c3ccccc23)cc1 (stereo unspecified),32,54*,0.5,-0.11,0.7
Cc1ccccc1C(=O)c1c[nH]c(C(=O)NCc2cccs2)c1,-7,-2,1,-1.1,1.1
CCOC(=O)C1CCCN(c2c(NCCN3CCCCC3C)c(=O)c2=O)C1 (stereo unspecified),-11,14,0.9,/,1.1
COC(=O)CSc1nnnn1-c1ccccc1,56*,2,1,-0.02,0.4
COc1cc(NS(=O)(=O)c2ccc(C)cc2)ccc1-n1cnnn1,44,72*,0.3,-0.42,0.6
CCc1ccc(OCCNC(=O)c2ccc(S(=O)(=O)N(C)C)cc2)cc1,15,22,0.8,0.75,0.8
COc1ccc(C(=O)CSc2nnc(CNc3ccc(C)cc3C)n2Cc2ccco2)cc1,88*,57*,0.4,1.5,0.1
O=C(NCCc1ccccc1)c1ccc2nc(-c3ccco3)c(-c3ccco3)nc2c1,94*,98*,0,-0.4,0.1
Cc1ccc(OCC(=O)N2CCN(c3ccc([N+](=O)[O-])c(N4CCOCC4)c3)CC2)cc1,34,57*,0.4,2,0.7
Cc1ccccc1-n1cnc2cc(NCc3cccs3)ccc21,54*,27,0.7,-0.28,0.5
Cc1onc(-c2ccccc2Cl)c1C(=O)Nc1cccc(-c2cn3cccnc3n2)c1,62*,85*,0.2,-0.61,0.4
CCN(CC)S(=O)(=O)c1ccc(NC2CCCc3ccccc32)nc1 (stereo unspecified),/,/,/,-2,/
CC(=O)C1=C(C)NC(SCC(N)=O)=C(C#N)C1c1cccnc1 (stereo unspecified),4,4,1,-0.08,1
CCOC(=O)c1c(-c2ccccc2)csc1NC(=O)c1cccc(N2C(=O)CCC2=O)c1,45,84*,0.2,-2.9,0.6
COc1cccc(C(=O)NCC2CCCO2)c1 (stereo unspecified),-2,13,0.9,/,1
SMILES,CYP2C19 inhib,CYP2C9 inhib,CYP2C9 activ,Pyk2 oligo antag,CYP2C19 act
Cc1ccc(-c2nnc(N3CCCCC3)c3ccccc23)cc1S(=O)(=O)N(C)C,20,48,0.5,-0.08,0.8
O=C(COC(=O)CCCc1c[nH]c2ccccc12)Nc1ccc2c(c1)OCO2,73*,22,0.8,0.96,0.3
CN(C)C(CNC(=O)Nc1cccc(Cl)c1)c1cccnc1 (stereo unspecified),51*,39,0.6,-0.04,0.5
CC1CCCCN1C(=O)COC(=O)c1n[nH]c2ccccc12 (stereo unspecified),31,8,0.9,0.26,0.7
CC1(C)CC(=O)C(CC2=C(O)CC(C)(C)CC2=O)=C(O)C1,86*,26,0.7,0.55,0.1
Cc1cccc(/C=N/NC(=O)C(C)Nc2cccc3ccccc23)n1 (stereo unspecified),71*,8,0.9,0.09,0.3
CCCCCCc1nc2ccccc2c(=O)n1NC(=O)c1c(O)c2cccc3c2n(c1=O)CCC3,1,40,0.6,/,1
Cn1c(SCC#N)nnc1-c1cnccn1,/,/,/,0.1,/
COc1ccc(CSc2nnnn2-c2ccccc2)cc1,96*,89*,0.1,-1.7,0
OCC1OC(n2nnc3ccccc32)C(O)C(O)C1O (stereo unspecified),-14,-19,1.2,0.18,1.1
Cc1ccc(N(C)C(=O)N2CCN(S(=O)(=O)c3ccc4ccccc4c3)CC2)cc1,57*,34,0.7,-1.8,0.4
O=C(c1ccc(CNS(=O)(=O)c2ccccc2)cc1)N1CCN(Cc2ccccc2)CC1,41,46,0.5,0.43,0.6
Cc1ccc2[nH]c(=O)c(CN(CC3CCCO3)S(=O)(=O)c3c(C)ccc4nsnc34)cc2c1 (stereo unspecified),29,52*,0.5,-0.97,0.7
CC(=O)Nc1ccc(C(=O)Nc2ccc(S(=O)(=O)N3CCCC3)cc2)cc1,3,-20,1.2,-1.2,1
COCCN1Cc2cccc(C(=O)Nc3ccc4c(c3)OCCO4)c2C1=O,12,32,0.7,/,0.9
Cc1ccc(C(C)C)c(OC(=O)/C=C/c2ccccc2)c1,-4,22,0.8,0.43,1
CCCc1nn(-c2cc(Cl)ccc2OC)c2c1C(=O)CCC2,59*,42,0.6,/,0.4
CCN(CC)C(=O)CN1CCN(c2ccccc2F)CC1,38,3,1,0.65,0.6
O=C1N2CN(C(c3ccccc3)c3ccccc3)CN=C2SC1(CO)CO,8,2,1,0.11,0.9
c1ccc(-c2nnc3n2CCCC3)cc1,-1,0,1,-0.23,1
Clc1ccc(CSCCc2ccncc2)cc1,100*,100*,0,-0.63,0
COc1cc2c(cc1NC(=O)CC1SC(N3CCCC3)=NC1=O)oc1ccccc12 (stereo unspecified),9,4,1,-1.5,0.9
CC(c1nnc(SCC(=O)N2CC(=O)Nc3ccccc32)n1Cc1ccccc1)N(C)C (stereo unspecified),20,28,0.7,-0.27,0.8
CCn1c(Cc2ccccc2)nnc1SCC(=O)Nc1ccccc1N1CCOCC1,/,/,/,-0.05,/
CC(C)(C)Nc1nc2nonc2nc1NC(C)(C)C,-6,6,0.9,-1.7,1.1
COC(=O)c1c(Oc2nc(OC)cc(OC)n2)cccc1Oc1nc(OC)cc(OC)n1,/,/,/,0.15,/
Cc1nn(-c2ccccc2)c(Cl)c1C1C(C#N)=C(N)Oc2c1c(C)nn2-c1ccccc1 (stereo unspecified),81*,91*,0.1,0.32,0.2
CSc1ncccc1C(=O)OCn1nnc2ccccc2c1=O,-68,17,0.8,1.7,1.7
O=C(NC(=S)NCCc1ccccc1)c1ccccc1,19,16,0.8,0.11,0.8

# Compound activity: PubChem BioAssay, Sanford-Burnham Center for Chemical Genomics
